TRHR ag – qHTS for Small Molecule Agonists and Allosteric Enhancers of Human TRH Receptor: Primary Screen for Agonists; 360,000 tested, 0.18% active; Thyrotropin-releasing hormone receptor (Homo sapiens), P34981; TRHR cells, calcium flux fluo-8, FDSS agonist mode; AID 493084, 2011; activation, % at 2 µM
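Agonist-mode FDSS calcium read (Ex 480/Em 530, 1 s cycles) in 1536-well TRHR cells with fluo-8 dye, after 10-cycle baseline and 23 nL compound addition; TRH at EC20 (10 nM final) added afterwards for the enhancer phase.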
TRHR enhancer – qHTS for Small Molecule Agonists and Allosteric Enhancers of Human TRH Receptor: Primary Screen for Enhancers; TRHR cells, fluo-8 calcium fluorescence, EC20 TRH enhancement; enhancement, % at 2 µM; 360,000 tested, 0.66% active; in the data active means enhancement above about 30%
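Enhancer read-out: after compound pinning and an initial kinetic agonist-mode read, an EC20 of TRH (10 nM final) was injected and fluo-8 calcium signal (Ex 480/Em 530) followed at 1 s/cycle for 100 cycles in TRHR-expressing cells.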
LDHA block – qHTS assay for inhibitors of human lactate dehydrogenase. activity change, % (values are at about 110 or 230 µM). AID 1347041, 2019. purified LDHA, NADH/diaphorase-resazurin fluorescence; stronger effect = lower value. 480,000 tested, 0.15% active. L-lactate dehydrogenase A chain (Homo sapiens), P00338; in the data active means activity change below about -30%
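Human LDH5 at 2 nM final in Tris HCl pH 7.4 with 0.06 mM NADH and 0.2 mM pyruvate, reacted 5 minutes at room temperature. Remaining NADH coupled via diaphorase/resazurin; resorufin fluorescence read at 0 and 20 minutes, normalized to enzyme-free and DMSO wells.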
D1 ag – Allosteric Agonists of the Human D1 Dopamine Receptor: qHTS; D(1A) dopamine receptor (Homo sapiens), P21728; HEK293 T-REx D1 cells, calcium flux, agonist mode; activation, % at 2 µM; 360,000 tested, 1% active; AID 504660, 2011
Target sequence (P21728 whole entry, looked up): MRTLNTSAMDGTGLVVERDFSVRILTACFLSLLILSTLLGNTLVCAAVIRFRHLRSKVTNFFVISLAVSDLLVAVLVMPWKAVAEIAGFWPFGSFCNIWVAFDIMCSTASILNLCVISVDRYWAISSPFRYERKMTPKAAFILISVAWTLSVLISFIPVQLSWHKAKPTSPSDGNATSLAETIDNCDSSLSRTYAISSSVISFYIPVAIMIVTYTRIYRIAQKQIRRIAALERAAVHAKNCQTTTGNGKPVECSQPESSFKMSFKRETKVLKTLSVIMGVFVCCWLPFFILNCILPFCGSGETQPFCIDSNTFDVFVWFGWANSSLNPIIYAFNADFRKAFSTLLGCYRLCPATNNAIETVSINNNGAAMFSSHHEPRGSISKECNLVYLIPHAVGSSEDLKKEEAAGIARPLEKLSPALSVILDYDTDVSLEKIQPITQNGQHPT
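Agonism was scored from calcium flux recorded over 180 s (1 read/s) after pintool compound addition, following a 10-cycle baseline. Cells were inducible force-coupled HEK293 TREx D1, plated overnight at 30 C and loaded with no-wash calcium dye.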
D1 antag – Antagonist of Human D 1 Dopamine Receptor: qHTS; D(1A) dopamine receptor (Homo sapiens), P21728; HEK293 TREx D1 cells, calcium flux, dopamine EC80; stronger effect = lower value; activity change, negative = inhibition, % at 10 µM; 360,000 tested, 3.2% active; in the data active means activity change below about -30%
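Using tetracycline-induced force-coupled D1 Hek293 cells and a calcium dye, signals were followed for 180 s after compound, then for 180 s after EC80 dopamine, to detect inhibitors.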
D1 PAM – Potentiators of Human D1 Dopamine Receptor: qHTS; potentiation, % at 10 µM; 360,000 tested, 0.036% active; D(1A) dopamine receptor (Homo sapiens), P21728; HEK293 TREx D1 cells, calcium flux, dopamine EC20 potentiation; in the data active means potentiation above about 30%
Each line names hits and unclear results; the compound was inactive in the other large screens. A selection: hits, their analogues and other compounds. The true share with any hit is near 3.6%. Unless noted, no stated cut-off is given here; in the data, active means activation above about 30%; inactive means the rest.

Cc1ccccc1OCC(=O)OCC(=O)Nc1cc(S(=O)(=O)N2CCCCC2)ccc1Cl	D1 antag -96
CC1CCC(NC(=O)CSCc2coc(-c3ccc(Cl)cc3)n2)CC1 (stereo unspecified)	none (no result: TRHR ag, TRHR enhancer, D1 ag, D1 antag, D1 PAM)
Cc1ccc(NC(=O)CN(C)CC(=O)Nc2ccc(F)c(Cl)c2)cc1	D1 antag -55
O=C(NCCOc1ccccc1)c1cccc(S(=O)(=O)NCc2ccccc2)c1	D1 antag -38
Cc1ccc(C)c(OCc2nnc(N)s2)c1	TRHR enhancer 35
CCOc1ccc(CNc2ccc(N3CCOCC3)c(C(=O)O)c2)cc1	D1 antag -56
CCOc1ccc2nc(S(N)(=O)=O)sc2c1	LDHA block -80
Cc1nnc(SCc2ccc(C(=O)O)cc2)s1	none
CCOC(=O)c1oc2cc(OC(=O)c3ccc(OC)cc3)ccc2c(=O)c1-c1ccccc1OC	none (no result: TRHR ag, TRHR enhancer, D1 ag, D1 antag, D1 PAM)
Cc1[nH]nc(-c2ccc(S(=O)(=O)N3CCN(c4ccccc4)CC3)s2)c1C	none (no result: TRHR ag, TRHR enhancer, D1 ag, D1 antag, D1 PAM)
COc1ccc(NC(=O)CSc2nccnc2N2CCN(c3ccccc3OC)CC2)cc1OC	none (no result: TRHR ag, TRHR enhancer, D1 ag, D1 antag, D1 PAM)
COc1ccc(NC(=O)c2nnn(Cc3ccc(Br)cc3F)c2N)c(OC)c1	D1 ag 34.2
O=C(Nc1ccc(F)c(S(=O)(=O)N2CCOCC2)c1)c1ccccc1-c1ccccc1	none (no result: TRHR ag, TRHR enhancer, D1 ag, D1 antag, D1 PAM)
O=C(COc1ccc(F)c(Cl)c1)Nc1ccc(N2CCOCC2)cc1	none (no result: TRHR ag, TRHR enhancer, D1 ag, D1 antag, D1 PAM)
CC1Cc2ccccc2N1C(=O)CCc1ncc(-c2c(F)cccc2F)o1 (stereo unspecified)	none (no result: TRHR ag, TRHR enhancer, D1 ag, D1 antag, D1 PAM)
CCOC(=O)/C(C#N)=C\c1ccc(N2CCN(C/C=C/c3ccccc3)CC2)cc1	D1 ag 109
CCc1ccc(NC(=S)NC2CCN(Cc3ccccc3)CC2)cc1	D1 ag 34, D1 antag -81
Cc1noc(C)c1CSCC(=O)N1CCN(c2ccc(F)cc2)CC1	D1 antag -32
O=C(Cn1c(=O)c2c(ncn2Cc2ccco2)n(Cc2ccccc2)c1=O)N1CCNC1=O	none (no result: TRHR ag, TRHR enhancer, D1 ag, D1 antag, D1 PAM)
COc1ccc(C(=O)NCc2c(C)oc(C)c2C(=O)O)cc1	TRHR enhancer 39
CC(=O)NC(C)C(=O)O (stereo unspecified)	none (no result: TRHR ag, TRHR enhancer, D1 ag, D1 antag, D1 PAM)
O=C(CN1CCN(c2ccc(F)cc2)CC1)Nc1ccnn1Cc1ccccc1Cl	none (no result: TRHR ag, TRHR enhancer, D1 ag, D1 antag, D1 PAM)
O=C(O)c1csc(-n2nc(-c3ccccc3)cc2C(F)(F)F)n1	LDHA block -87
COc1ccc(N2CCN(C(=O)CCS(=O)(=O)c3cc4c(cc3Cl)NC(=O)CO4)CC2)cc1	D1 antag -64
O=C(c1ccccc1)C1CCN(C(=O)c2ccc(C(F)(F)F)nc2)CC1	none (no result: TRHR ag, TRHR enhancer, D1 ag, D1 antag, D1 PAM)
Cc1ccc(NC(=O)c2ccc(CN3C(=O)CCn4nc(C)cc43)cc2)c(Cl)c1	D1 antag -33.6
COC(=O)CCCNC(=O)c1ccc(OS(=O)(=O)c2cc([N+](=O)[O-])ccc2C)cc1	D1 ag 63
CCCN(C)c1ccc(/C=N/NC(=S)Nc2cccc(C)c2)cc1	none (no result: TRHR ag, TRHR enhancer, D1 ag, D1 antag, D1 PAM)
CCN(CC)CCNCc1ccc(C)s1	none (no result: TRHR ag, TRHR enhancer, D1 ag, D1 antag, D1 PAM)
O=C(NCCc1ccccc1)c1cccc2c1C(=O)c1ccc(N3CCOCC3)cc1S2(=O)=O	none (no result: TRHR ag, TRHR enhancer, D1 ag, D1 antag, D1 PAM)
COc1ccccc1CNC(=O)c1ccc2c(c1)N(Cc1cc(C)ccc1C)C(=O)c1ccccc1S2	D1 antag -38
Fc1ccc(CNCc2cccc(Oc3ccccc3)c2)cc1	none (no result: TRHR ag, TRHR enhancer, D1 ag, D1 antag, D1 PAM)
S=C(c1ccc(-c2ccccc2)cc1)N1CCOCC1	TRHR enhancer 34
C/C=C/C=C/C(=O)OCc1nc2c(c(=O)[nH]c(=O)n2CCCC)n1CC	none (no result: TRHR ag, TRHR enhancer, D1 ag, D1 antag, D1 PAM)
